Measurements: PubChem BioAssay AID624483 (NMMLSC, 2012)
The campaign covered roughly 360,000 compounds. About 11,000 (3.1%) were called active. Roughly 2% stayed inconclusive and do not appear here. What follows is part of a selection rich in actives, with near analogues and random picks from the rest. A number with no mark means an inactive call. Rule as the data show it: active = fluorescence intensity above about 16000; inconclusive = no clear call, values can overlap the other calls; inactive = below that.

Assay: compound fluorescence in toxin protease inhibitor counterscreen, primary screen, artefact control for toxin protease inhibitor project, biochemical, multiplex microsphere, HTS (AID 624483)
Details: compound autofluorescence counterscreen, microsphere flow cytometry; stronger effect = higher value

Row | Structure (SMILES) | fluorescence intensity
1 | CC(C)NS(=O)(=O)c1ccc(OCC(=O)Nc2ccc3c(c2)OCCO3)cc1 | 4280
2 | COc1cc2ccccc2cc1C(=O)Nc1ccc(S(=O)(=O)Nc2cc(C)on2)cc1 | 18400 (active)
3 | Nc1nc2c(Br)ccc(Br)c2cc1C(=O)NCCc1ccccc1 | 6050
4 | C=C(C)Cn1c(N2CCN(CC)CC2)nc2c1c(=O)[nH]c(=O)n2C | 4600
5 | COC(=O)c1nc(NC(=O)c2ccc(Cl)cc2)n[nH]1 | 12500
6 | COc1ccc(OC)c(C(O)c2ncc(-c3cccc(C(F)(F)F)c3)[nH]2)c1 (stereo not given) | 3890
7 | CCNC(=O)C1(C)CCN(C(=O)c2ccccc2)C1 (stereo not given) | 3880
8 | COC(=O)c1ccc(NC(=O)CSc2nnc(C3CC3)n2C)cc1 | 5470
9 | Cc1ccn(-c2cccc(-n3ccc(C)n3)n2)n1 | 2160
10 | CCN(CC(=O)NC(C)C)C(=O)CCNC(=O)c1ccc(Cl)cc1 | 23900 (active)
11 | O=c1c2ccccc2ncn1/N=C/c1ccccc1 | 3940
12 | CCOC(=O)c1c(-n2cnnn2)sc(C)c1C | 20300 (active)
13 | CCn1c(CNC(=O)c2ccc(OC)c(OC)c2)nnc1SCC(=O)Nc1ccccc1 | 11100
14 | CC/S(CC1CC1(Cl)Cl)=N\S(=O)(=O)c1ccc(C)cc1 (stereo not given) | 19500 (active)
15 | Cc1cc(O)ccc1-c1cc(C(=O)NCc2cc(C(F)(F)F)cc(C(F)(F)F)c2)[nH]n1 | 4030
16 | Oc1ccc(Cl)cc1/C=N/c1nc2ccccc2[nH]1 | 22500 (active)
17 | Cc1cc(C)c2nc3nc(C)cc(C)c3c(N)c2c1 | 2140
18 | O=C(Nc1cc(=O)[nH]c2ncnn12)c1ccccc1Cl | 16500 (active)
19 | CCCCn1nnnc1C(c1ccccc1)N1CCN(c2ccccc2OC)CC1 (stereo not given) | 4370
20 | Cn1cnc(S(=O)(=O)Nc2ccc3c(c2)OCCO3)c1 | 3290

Row | Structure (SMILES) | fluorescence intensity
21 | Cc1ccc(C(=O)Nc2ccccc2C(=O)NC2CCCCC2)cc1S(=O)(=O)N1CCOCC1 | 16600 (active)
22 | CCC(=O)N1Cc2cc(C(=O)NCc3cccc(F)c3)nc(-c3cccc(C4=CCCC4)c3)c2[C@H]1CCO | 5960
23 | CCCCn1nc(C(=O)N2CCc3ccccc32)c2ccccc2c1=O | 23400 (active)
24 | CCOC(=O)C1CCN(C(=O)COc2cccc3ccccc23)CC1 | 5570
25 | CC1(C)CC(=O)C=C(NCCCNC2CCCCC2)C1 | 16400 (active)
26 | OCCC1CN(Cc2ccc3nsnc3c2)CCN1C1CCCCC1 (stereo not given) | 2180
27 | Cc1nn(-c2ncc(C(F)(F)F)cc2Cl)c(=O)n1-c1ccccc1 | 2340
28 | COc1ccc(Cn2c(=O)oc3ccccc32)cc1 | 2890
29 | Cc1c(C#N)c2ncn(CC#N)c(=O)c2n1-c1ccccc1 | 2670
30 | CCCc1nc2c3ccccc3ccn2c1Cc1ccccc1C(F)(F)F | 5310
31 | CCOc1ccc(NC(=O)CN(C)C(=O)CCSc2ccc(F)cc2)cc1OCC | 3520
32 | COc1ccc(Sc2ccc(NC(=O)c3cccc(Cl)c3)cc2C#N)cc1 | 3440
33 | COCCOC(=O)C1=C(C)Nc2nc(C)nn2C1c1ccccc1 (stereo not given) | 17100 (active)
34 | CNc1cnc(-c2cc(OC)c(OC)c(OC)c2)cn1 | 3800
35 | COc1ccc(NC(=O)C2Cc3c(-c4cccc(NC(C)=O)c4)ccnc3O2)cc1OC (stereo not given) | 3970
36 | COc1ccc(NC(=O)C2Cc3c(-c4ccc(Cl)cc4)ccnc3O2)cc1 (stereo not given) | 3760
37 | C=CCN(CC=C)S(=O)(=O)c1ccc(C(=O)Nc2nc3c(s2)CCc2ccccc2-3)cc1 | 11000
38 | COc1cccc2cc(C(=O)N3CCN(C(=O)c4ccccc4)CC3)c(=O)oc12 | 2640
39 | N#Cc1c(N)nc2c(c1N)CC(C(F)(F)F)O2 (stereo not given) | 4380
40 | CCCNC(=O)CSc1nc(Cc2ccccc2)nc2ccccc12 | 2990

Row | Structure (SMILES) | fluorescence intensity
41 | CCOC(=O)N1CCN(C(c2ccnc3ccccc23)c2nnnn2-c2c(C)cccc2C)CC1 (stereo not given) | 5760
42 | S=c1[nH]nc2c3c4c(sc3ncn12)CCCC4 | 2950
43 | CC(OC(=O)CNC(=O)c1ccco1)C(=O)Nc1ccc(Cl)cn1 (stereo not given) | 4920
44 | CC(C)C[C@H]1CNC(=O)C(=O)N1C[C@@H]1CCCN1C[C@H](Cc1ccccc1)N1C[C@H](CC(C)C)N(CC2CCCCCC2)C(=O)C1=O | 5660
45 | CS(=O)(=O)N(CC(=O)N1CCc2ccccc2C1)c1ccc(Br)cc1 | 4000
46 | CCC(C)(C)c1ccc(Oc2ccc(NC(=O)COC(=O)C3=COCCO3)cc2)cc1 | 21300 (active)
47 | O=C(NCCCNC(=O)c1ccccc1Cl)c1cnccn1 | 4420
48 | O=C(NCCCN1CCCCCC1)c1ccc(N2CCCC2=O)cc1 | 3260
49 | O=C(CN1CCN(c2ccccn2)CC1)NC1CCCCC1 | 5140
50 | CCOCCn1c(C(C)C)nc2ccccc21 | 3860
51 | Cc1ccc(-c2noc(CN3CCN(Cc4ccccc4)CC3)n2)cc1 | 23500 (active)
52 | CN(CC#CCC(c1ccccc1)c1ccccc1)C(C)(C)C | 13300
53 | CCOC(=O)Nc1ccc2c(c1)N(C(=O)CCCl)c1ccccc1[S@]2=O | 4240
54 | CC(C)C(OC(=O)c1cccs1)C(=O)NC1CCCCC1 (stereo not given) | 9640
55 | CCCC(=O)N1CCC1(C)C(=O)Nc1ccc(-n2cncn2)cc1 (stereo not given) | 4100
56 | Cc1ccc(-c2nc3c(C)cc(Br)cn3c2Cc2ccccc2)cc1 | 4960
57 | COc1ccc(C)cc1S(=O)(=O)Nc1cccc(Cl)c1Cl | 2450
58 | CN(C)C(=O)c1cccc(-c2cnc3c(NC=O)cc(-c4ccc(C(=O)N5CCOCC5)cc4)cn23)c1 | 3080
59 | O=C(CSc1nnc(-c2ccncc2)n1C1CCCCC1)Nc1ccccc1 | 20700 (active)
60 | Cn1c(=O)cc(OCCCC(=O)N2CCN(c3ccccn3)CC2)c2ccccc21 | 19100 (active)
